Several values for one entry are separate records, joined by “and”; a condition that tells them apart may be missing. Equal values may be shown once. Results filed as inconclusive are left out. Where a structure was tested more than once in an assay, its records may differ in their call. Activity calls are given as the source filed them. The call rests on the fitted dose curve; in most records, active means well fitted inhibition curve with a large enough effect in the repeat runs; inconclusive means weak or mixed curves; inactive means no such curve, though single readings can be large or run the other way.
Each compound was assayed against Cytochrome P450 2C19 (Homo sapiens) (UniProt P33261) (assay: Cytochrome P450 Family 2 Subfamily C Member 19 (CYP2C19) small molecule antagonists: luciferase reporter qHTS assay (AID 1671197; further: nearly all actives have a fitted effect of over 65% in size)). Conditions: P450-Glo CYP2C19 enzyme, luciferin luminescence, 1 h; series mostly up to 115 µM.
Procedure, shortened: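 Luminescent readout of CYP2C19 activity: luciferin product detected 20 min after adding detection reagent. Before that, compound and enzyme-substrate mix preincubated 10 min at room temperature; NADPH-regenerating system started a 1 h, 37C reaction. Ketoconazole as positive control.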
Potency means the concentration at half of the fitted maximal effect.

Cytochrome P450 2C19 (Homo sapiens), sequence (P33261 whole entry, looked up): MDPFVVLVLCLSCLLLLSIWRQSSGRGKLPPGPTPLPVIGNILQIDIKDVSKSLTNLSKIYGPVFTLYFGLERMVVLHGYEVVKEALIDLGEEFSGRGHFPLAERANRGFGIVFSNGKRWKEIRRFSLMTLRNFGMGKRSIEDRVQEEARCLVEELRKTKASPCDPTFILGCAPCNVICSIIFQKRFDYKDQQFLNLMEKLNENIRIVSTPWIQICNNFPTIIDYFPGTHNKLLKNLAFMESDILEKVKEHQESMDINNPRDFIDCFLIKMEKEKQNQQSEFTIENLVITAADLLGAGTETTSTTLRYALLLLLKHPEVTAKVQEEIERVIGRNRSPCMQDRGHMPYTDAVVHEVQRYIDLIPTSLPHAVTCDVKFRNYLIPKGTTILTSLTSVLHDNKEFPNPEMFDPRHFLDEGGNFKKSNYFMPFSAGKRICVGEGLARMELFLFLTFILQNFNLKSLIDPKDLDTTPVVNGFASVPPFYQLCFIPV

**Q.** How did the Potency turn out when C=C1CC[C@H](O)CC1=C/C=C1\CCC[C@]2(C)[C@@H]([C@H](C)/C=C/[C@H](C)C(C)C)CC[C@@H]12 was run?
**A.** The Potency was 35.3 µM (active) and 25.2 µM (active).

**Q.** Cc1cc(Cc2ccc(N)c(C)c2)ccc1N was tested. Which Potency did it give?
**A.** Its Potency is 3.56 µM (active) and 5.03 µM (active).

**Q.** CC1Cc2ccccc2N1NC(=O)c1ccc(Cl)c(S(N)(=O)=O)c1 (stereo not drawn) was tested. Which Potency did it give?
**A.** The Potency was “inactive”.

**Q.** Which Potency does the source give for Oc1ccc(OCc2ccccc2)cc1 here?
**A.** The Potency was 34.8 µM (active) and 8.71 µM (active).

**Q.** For O=C(O)c1cc(-c2ccccc2)nc2ccccc12, which Potency is on record?
**A.** The Potency was 50.9 µM (active) and inactive.

**Q.** Which Potency does the source give for CC1=C(/C=C/C(C)=C/C=C/C(C)=C/CO)C(C)(C)CCC1 here?
**A.** The Potency was 50.9 µM (active) and 37.5 µM (active).

**Q.** With CCCCOCCOCCOC(=O)CCCCC(=O)OCCOCCOCCCC as the compound, how does the Potency read?
**A.** The Potency was 22.5 µM (active) and 22.4 µM (active).

**Q.** For CN(CCOc1ccc(CC2SC(=O)NC2=O)cc1)c1ccccn1 (stereo not drawn), which Potency is on record?
**A.** The Potency was “inactive”.

The compounds below were run against Cytochrome P450 2C9 (Homo sapiens) (UniProt P11712) (assay: Cytochrome P450 Family 2 Subfamily C Member 9 (CYP2C9) small molecule antagonists: luciferase reporter qHTS assay (AID 1671198; further: nearly all actives have a fitted effect of over 50% in size)). Conditions: P450-Glo CYP2C9 enzyme assay, luciferin luminescence; series mostly up to 115 µM.
Procedure, shortened: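 CYP2C9 activity was measured with a P450-Glo proluciferin substrate. Enzyme–substrate mix was held with compound for 10 min at room temperature, then NADPH regeneration solution was added for 1 h at 37C. Luciferin product was read as luminescence.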

Cytochrome P450 2C9 (Homo sapiens), sequence (P11712 whole entry, looked up): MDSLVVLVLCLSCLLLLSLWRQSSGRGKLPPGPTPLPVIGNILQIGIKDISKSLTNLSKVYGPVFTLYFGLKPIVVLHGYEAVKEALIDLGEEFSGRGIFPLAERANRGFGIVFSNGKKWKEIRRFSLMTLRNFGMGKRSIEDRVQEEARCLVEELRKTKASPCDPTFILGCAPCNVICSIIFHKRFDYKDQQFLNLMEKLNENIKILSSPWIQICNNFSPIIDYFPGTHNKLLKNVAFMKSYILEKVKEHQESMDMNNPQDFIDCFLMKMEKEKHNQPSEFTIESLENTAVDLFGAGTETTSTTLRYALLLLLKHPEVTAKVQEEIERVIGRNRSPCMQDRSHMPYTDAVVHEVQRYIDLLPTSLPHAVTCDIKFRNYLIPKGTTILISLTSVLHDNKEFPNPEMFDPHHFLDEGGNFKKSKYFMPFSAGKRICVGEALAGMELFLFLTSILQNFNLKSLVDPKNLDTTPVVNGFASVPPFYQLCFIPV

**Q.** Which Potency does the source give for O=C1CCCCC1 here?
**A.** Its Potency is “inactive”.

**Q.** For C=C1C2CCC(C2)C1(C)C (stereo not drawn), which Potency is on record?
**A.** The Potency was “inactive”.

**Q.** For CCC(C)C=O (stereo not drawn), which Potency is on record?
**A.** Its Potency is “inactive”.

**Q.** For Cc1cc(Cc2ccc(N)c(C)c2)ccc1N, which Potency is on record?
**A.** Its Potency is 6.33 µM (active) and 25.2 µM (active).

**Q.** How did the Potency turn out when CC(=O)Nc1ccc(C(=O)O)cc1 was run?
**A.** Its Potency is “inactive”.

**Q.** For CC1Cc2ccccc2N1NC(=O)c1ccc(Cl)c(S(N)(=O)=O)c1 (stereo not drawn), which Potency is on record?
**A.** Its Potency is “inactive”.

**Q.** For Oc1c(Cl)cc(Cl)c(Cl)c1Cl, which Potency is on record?
**A.** The Potency was 39.1 µM (active) and 28.3 µM (active).

**Q.** Nc1c(S(=O)(=O)O)cc(Br)c2c1C(=O)c1ccccc1C2=O was tested. Which Potency did it give?
**A.** The Potency was 16.3 µM (active) and 7.96 µM (active).

**Q.** CCCCNC(N)=O was tested. Which Potency did it give?
**A.** Its Potency is “inactive”.

**Q.** For CCCCC/C=C\C/C=C\CCCCCCCC(=O)OC, which Potency is on record?
**A.** Its Potency is 35.2 µM (active) and 7.96 µM (active).

**Q.** For C=C(C#N)C(=O)OCC, which Potency is on record?
**A.** Its Potency is “inactive and 63.3 µM (active)”.

**Q.** For CCOC(=O)/C=C\C(=O)OCC, which Potency is on record?
**A.** The Potency was “inactive”.

**Q.** For OCCOCCOCCOCCO, which Potency is on record?
**A.** The Potency was “inactive”.

**Q.** How did the Potency turn out when O=C(O)c1cc(-c2ccccc2)nc2ccccc12 was run?
**A.** The Potency was 43.9 µM (active).

**Q.** With Cc1ccc(N)c(S(=O)(=O)O)c1 as the compound, how does the Potency read?
**A.** The Potency was 45.4 µM (active).

**Q.** Which Potency does the source give for CC1COc2ccccc2N1C(=O)C(Cl)Cl (stereo not drawn) here?
**A.** The Potency was 15.9 µM (active) and 28.2 µM (active).

**Q.** CC1=CC[C@H]2C[C@@H]1C2(C)C was tested. Which Potency did it give?
**A.** The Potency was “inactive”.

**Q.** For OC[C@@H](O)[C@H](O)[C@H](O)[C@@H](O)CO, which Potency is on record?
**A.** The Potency was “inactive”.

**Q.** Which Potency does the source give for COC(=O)c1ccc(C(=O)OC)cc1 here?
**A.** Its Potency is 40.5 µM (active) and inactive.

**Q.** How did the Potency turn out when CC1=C(/C=C/C(C)=C/C=C/C(C)=C/CO)C(C)(C)CCC1 was run?
**A.** The Potency was 64.1 µM (active) and 37.5 µM (active).

**Q.** COCC(C)O (stereo not drawn) was tested. Which Potency did it give?
**A.** The Potency was “inactive”.

**Q.** Which Potency does the source give for c1ccc2ccccc2c1 here?
**A.** Its Potency is “inactive”.

**Q.** For C=C(C)C(=O)OCCCCCCCCCCCC, which Potency is on record?
**A.** The Potency was “inactive”.

**Q.** How did the Potency turn out when CCCCOCCOCCOC(=O)CCCCC(=O)OCCOCCOCCCC was run?
**A.** Its Potency is 11.3 µM (active) and 17.8 µM (active).

**Q.** How did the Potency turn out when CCc1ccc(O)cc1 was run?
**A.** The Potency was “inactive”.

**Q.** CCCCCCCCCCCCN was tested. Which Potency did it give?
**A.** Its Potency is 22.6 µM (active) and 6.33 µM (active) and 32.2 µM (active).

**Q.** How did the Potency turn out when CN(CCOc1ccc(CC2SC(=O)NC2=O)cc1)c1ccccn1 (stereo not drawn) was run?
**A.** The Potency was 62.9 µM (active) and inactive.

**Q.** C=C(C)C(=O)OCCC[Si](OC)(OC)OC was tested. Which Potency did it give?
**A.** The Potency was 15.7 µM (active).

**Q.** Which Potency does the source give for CCCCCCCCCCC=CC1CC(=O)OC1=O (stereo not drawn) here?
**A.** Its Potency is 71.4 µM (active) and 39.9 µM (active).

**Q.** For CC[Si](OC(C)=O)(OC(C)=O)OC(C)=O, which Potency is on record?
**A.** The Potency was 71 µM (active) and inactive.
